Among all 350,000 compounds or so, about 2,100 (0.6%) were called active. Roughly 1% stayed inconclusive and do not appear here. This is one part of a sample in which actives are shown more often than they occur. Unmarked numbers belong to inactive results.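 Rule for the calls: active = activity change of -60% or lower, but not beyond a set lower limit; inconclusive = change between -60% and -40%, or beyond the set limit; inactive = change above -40%.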
The compounds below were run against Relaxin receptor 1 (Homo sapiens) (UniProt Q9HBX9) (assay: qHTS Assay for Antagonists of the Relaxin Receptor RXFP1). Settings: HEK293-RXFP1, relaxin-stimulated cAMP HTRF, 30 min; at 57.5 µM; stronger effect = lower value.
Text: The relaxin hormone is involved in the variety of biological functions in normal tissues and diseases. The role of relaxin is well-established in female reproduction and parturition, mammary gland and endometrial development, maintenance of myometrial quiescence during pregnancy. Relaxin signaling through its G protein-coupled receptor (GPCR) RXFP1 results in ECM remodeling through regulation of collagen deposition, cell invasiveness, proliferation and overall tissue homeostasis. […] Recombinant human relaxin (rhRlx) is currently being tested in clinical trials as a protective agent in congestive heart failure, in treating severe preeclampsia, and as an anti-fibrotic agent in various organs. […] Upon relaxin binding RXFP1 activation leads to the activation of adenylate cyclase (AC) via G?s. cAMP will activate PKA, which phosphorylates many signaling proteins. Thus, detection of cAMP increase is an easy and reliable indication of relaxin receptor activation. To screen for antagonists of the relaxin receptor, a HEK293T cell line stably transfected with RXFP1 was used. RXFP1 activation by relaxin in presence of various concentrations of tested compounds was assayed by changes in cAMP levels as detected with a time-resolved fluorescence energy transfer (TR-FRET) cAMP detection kit.
For the primary screening, we used HTRF(R) (Homogenous Time-Resolved Fluorescence) cAMP HiRange assay (Cisbio Bioassays, 62AM6PEJ). Presence of cAMP in the cell lysate disrupts binding between the Cryptate-labeled anti-cAMP and d2-labeled cAMP pair, leading to a decrease in TR-FRET signal. The libraries were screened at two doses (57microM and 11microM), followed by a confirmation of the hits at 7-point serial dilution in the range of final concentrations [57microM - 78nM]. Data were normalized to the controls for basal activity (buffer only) and 100% activity (5 nM porcine relaxin). The EC50 values were determined from concentration-response data modeled with the standard Hill equation. NCGC Assay Protocol Summary: HiHEK (Hawaiian HEK293 LGR7 stably transfected with human RXFP1) were grown in the following media: DMEM+10%FBS+Pen/Strep + Geneticin (1mg/ml). For the assay, the cells were seeded in DMEM+Pen/Strep (with no serum & selective antibiotics) at 2,100 cells/ 3microl/well with MultiDrop Combi dispenser (Thermo Scientific, Logan, UT) onto white tissue culture treated solid bottom1536-well plates (Greiner #789173-F) and allowed to attach/recover overnight at 37 degrees C, 5% CO2. Next, 23nl/well of compound solutions in DMSO were transferred into wells with a pintool (Kalypsis, San Diego, CA). […] EC80 (relaxin at 50pM final concentration) was dispensed to the rest of the plate except columns 1&2 which were used as a negative control (EC0, buffer only), 1microl/well also. The cells were stimulated by relaxin in the presence of compounds for 30 minutes at 37 degrees C, 5% CO2. The detection reagents were prepared individually by dilution in Lysis buffer (supplied with the assay kit) just prior to dispensing. 1microl/well of cAMP-d2 and 1microl/well anti-cAMP-Eu3+-Cryptate antibodies were added simultaneously with BioRAPTR FRDtrade mark Workstation (Beckman Coulter). The plates were incubated at ambient temperature for 30 minutes and, then, FRET signal was read on Envision plate reader (PerkinElmer, Waltham, MA), at wavelengths 340nm (excitation), 615nm & 665nm (emission of donor and acceptor channels respectively).

Chain of Relaxin receptor 1 (Homo sapiens) (Q9HBX9 whole entry, looked up): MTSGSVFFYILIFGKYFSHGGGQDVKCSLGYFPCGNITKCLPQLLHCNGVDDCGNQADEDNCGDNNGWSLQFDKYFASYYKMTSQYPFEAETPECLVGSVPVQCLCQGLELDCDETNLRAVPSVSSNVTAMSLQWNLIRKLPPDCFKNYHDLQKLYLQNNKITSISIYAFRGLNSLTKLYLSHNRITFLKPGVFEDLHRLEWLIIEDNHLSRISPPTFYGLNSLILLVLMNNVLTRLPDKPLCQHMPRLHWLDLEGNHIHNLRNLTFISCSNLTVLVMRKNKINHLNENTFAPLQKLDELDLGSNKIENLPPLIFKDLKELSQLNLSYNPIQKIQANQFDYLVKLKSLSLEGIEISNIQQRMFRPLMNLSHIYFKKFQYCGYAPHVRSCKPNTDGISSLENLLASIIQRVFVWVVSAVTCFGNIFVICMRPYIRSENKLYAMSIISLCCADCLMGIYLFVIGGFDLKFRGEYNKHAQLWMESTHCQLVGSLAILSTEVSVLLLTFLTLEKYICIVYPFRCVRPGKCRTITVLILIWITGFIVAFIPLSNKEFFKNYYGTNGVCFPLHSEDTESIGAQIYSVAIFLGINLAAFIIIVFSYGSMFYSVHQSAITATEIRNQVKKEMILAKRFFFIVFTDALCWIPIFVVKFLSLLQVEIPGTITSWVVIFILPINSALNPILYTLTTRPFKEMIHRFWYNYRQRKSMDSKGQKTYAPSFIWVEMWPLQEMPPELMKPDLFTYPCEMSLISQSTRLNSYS

Compound | activity change, negative = inhibition
CCc1ccc(N2C(=O)CN(S(=O)(=O)CC)CC2(C)C(=O)NC2CCCCC2)cc1 (stereo unspecified) | 4.08%
CN(C)c1cccc(C(=O)Nc2nc3ccc(S(=O)(=O)NC(C)(C)C)cc3s2)c1 | 1.26%
COC(=O)/C=C\C(=O)Nc1cccc([N+](=O)[O-])c1 | -90.5% (active)
O=C(NC1CC1)c1ccc(-c2ccccc2)cc1 | -5.32%
Cc1c(Cl)cccc1-c1ccc(CNCCCSc2nnnn2C)o1 | -6.68%
O=C(CSc1nccn1-c1ccc(F)cc1)Nc1cccc2ccccc12 | 1.1%
CC(C)OC(=O)c1ccc(NCc2cc(O)ccc2O)cc1Cl | -85.7% (active)
COc1cc(Cl)c(NC(=O)CC(C)S(=O)(=O)c2cc3c(cc2C)NC(=O)CO3)c(OC)c1 (stereo unspecified) | 0.439%
Cn1cccc1/C=C1\SC(=S)N(NC(=O)c2ccc(Cl)cc2)C1=O | -8.62%
Cc1nnc(N/N=C/C2CC=CCC2)[nH]c1=O (stereo unspecified) | -71.6% (active)
CCCn1c(NCc2ccc(N(CC)CC)cc2)nc2ccccc21 | -15%
CCOC(=O)c1cc(-c2ccccc2)n(-c2cccc(C(=O)Nc3cc(OC)cc(OC)c3)c2)c1C | -10.5%
Cc1cc(NC(=O)c2cccc(Cl)c2)ccc1-c1cc2ccccc2oc1=O | -4.13%
CCOc1ccc(-c2cc3c(=O)n(CC(=O)NCc4ccc(OC)cc4)ccn3n2)cc1 | 4.95%
Cc1ccc(Nc2c(-c3ccc(N(C)C)cc3)nc3nc[nH]n23)cc1 | -4.77%
CN1CC[C@H](c2c(O)cc(O)c3c(=O)cc(-c4ccccc4Cl)oc23)[C@H](O)C1 | -7.55%
O=C(N/N=C/C=C/c1ccco1)c1cccs1 | -79.6% (active)
c1ccc2c(NC3C4CC5CC(C4)CC3C5)nc(N3CCOCC3)nc2c1 (stereo unspecified) | -78.7% (active)
O=C(CCC(=O)N1CC2CCCN2c2ccccc21)NCc1ccccc1Cl (stereo unspecified) | -15%

Compound | activity change, negative = inhibition
COc1ccc(C(=O)NCC(c2ccc(N(C)C)cc2)N2CCc3ccccc32)c(OC)c1 (stereo unspecified) | -11.3%
O=C(OC12CC3CC(CC(C3)C1)C2)c1ccc(NCc2cc(O)ccc2O)cc1 | -37.9%
Cc1cc(C)n2nc(SCC(N)=O)nc2n1 | -10.1%
O=C(c1ccc(F)cc1)N1CCCC(c2nc(-c3cccs3)no2)C1 (stereo unspecified) | 2.8%
O=C(OCC(O)C(O)COC(=O)c1ccccc1)c1ccccc1 (stereo unspecified) | -12.8%
O=C(CCl)Nc1ccc(Sc2ccc(NC(=O)CCl)cc2)cc1 | -96.8% (active)
COc1ccc(CNC(=O)CCn2cccc2)cc1 | -6.31%
CCN(CC)CCN(C(=O)c1ccc2c(c1)CCCC2)c1nc2c(OC)cccc2s1 | -18.9%
O=C(NNC(=O)c1ccc(-c2ccccc2)cc1)Nc1ccccc1 | -86.2% (active)
CCCNC(=O)CCC(=O)N1Cc2ccccc2Oc2ncccc21 | -2.12%
CC(C)c1ccc(C2CC(=O)N3CN(C4CCCCC4)CSC3=C2C#N)cc1 (stereo unspecified) | -4.73%
CC(C)(C)NCc1cc(Br)ccc1OC1CCCC1 | -6.03%
CC1=C(c2ccc(C)cc2)S(=O)(=O)NC1=NCCCN1CCN(c2cc(C)ccc2C)CC1 | -13.1%
O=C(O)c1c(CNCc2cccc(F)c2)c2ccccc2n1Cc1ccccc1 | -7.86%
CC(CCCc1ccccc1)NC(=O)c1nn(-c2ccc(Cl)cc2)nc1CO (stereo unspecified) | -85.1% (active)
Cc1ccc(Cn2c(=O)n(Cc3nc(-c4ccccc4)no3)c(=O)c3cc4c(cc32)OCO4)cc1 | 15.5%
Nc1nonc1-n1nnc(C(=O)N/N=C\c2ccncc2)c1CN1CCCCC1 | 7.31%
O=C(NCCCO)c1nn(-c2ccc(Cl)cc2)nc1CO | -16.3%
CCC(=O)N1CCc2cc(Br)cc(S(=O)(=O)CCC(=O)NCCc3ccc(OC)c(OC)c3)c21 | -17.8%

Compound | activity change, negative = inhibition
COc1ccc(C)cc1N(C)C(=O)c1c(C)oc2ncnc(N3CCOCC3)c12 | -0.158%
Cc1cccc(Nc2cc(C)nc(-n3nc(C)cc3C)n2)c1 | -6.69%
Oc1ccc(/C=N/Nc2ccc(C(F)(F)F)cn2)cc1O | -72.1% (active)
O=S(=O)(NCCS(=O)(=O)N1CCN(c2ccccc2)CC1)c1ccc(F)cc1 | -74.9% (active)
COc1ccc2c(c1)Cc1sc(NC(=O)c3ccccc3Br)nc1-2 | -16.9%
Cc1cc2c(cc3c(SCc4cccc(Cl)c4)nnc(C)n32)o1 | -4.3%
COc1ccc(N2CCN(C(=O)CCSCc3ccccc3F)CC2)cc1 | -7.15%
CCn1cc(C(=O)N2CCN(c3cc(Cl)ccc3C)CC2)c(=O)c2cc(S(=O)(=O)N3CCCC3)ccc21 | -1.04%
CCc1ccc(NC(=O)c2sc3nc4c(cc3c2N)CN(CC)CC4)cc1 | -24.5%
COc1ccc(C2Sc3ccccc3NC3=C2C(=O)c2ccccc23)c(OC)c1OC (stereo unspecified) | 3.16%
COc1cc(CNC2CCCCC2)c(Br)cc1OC1CCCC1 | -7.24%
Cc1ccc2nc3c(cc(C(=O)NC4CCCCC4)c(=N)n3C(C)C)c(=O)n2c1 | -8.15%
Cc1ccc2nc(-c3ccc(O)cc3)c(Nc3ccc4c(c3)OCO4)n2c1 | 15.3%
COCCCN1CCC(NC(=O)c2cc(Cl)c(N)c3c2OCC3)CC1 | -9.44%
Cc1cc(C)c2oc(C(=O)Nc3ccc(S(=O)(=O)N(C)c4ccccc4)cc3)cc(=O)c2c1 | -2.14%
COC(=O)Nc1nc2ccc(C(=O)C3CC3)cc2[nH]1 | 14.8%
CCN1CCN(C(=O)N[C@@H](C(=O)N[C@@H]2C(=O)N3[C@@H]2SC(C)(C)[C@H]3C(=O)O)c2ccccc2)C(=O)C1=O | -3.73%
Cc1ccc(C)c(Cn2c(C(=O)O)c(CNCc3cccs3)c3ccccc32)c1 | -81.9% (active)

Source: PubChem BioAssay AID1259400 (National Center for Advancing Translational Sciences (NCATS), 2018)
